Inconclusive results are not listed. Activity calls are given as the source filed them. Calls come from the whole dose curve; as a rule, active = well fitted inhibition curve with a large enough effect in the repeat runs; inconclusive = weak or mixed curves; inactive = no such curve, though single readings can be large or run the other way.
These compounds were tested against Cytochrome P450 3A4 (Homo sapiens) (UniProt P08684) (assay: Cytochrome P450 Family 3 Subfamily A Member 4 (CYP3A4) small molecule antagonists: luciferase reporter qHTS assay (AID 1671201; note: nearly all actives have a fitted effect of over 50% in size)). Settings: P450-Glo CYP3A4 enzyme, luciferin luminescence, 1 h; series mostly up to 115 µM; activity change, negative = inhibition: at the top concentration.
Sequence of Cytochrome P450 3A4 (Homo sapiens) (P08684 whole entry, looked up): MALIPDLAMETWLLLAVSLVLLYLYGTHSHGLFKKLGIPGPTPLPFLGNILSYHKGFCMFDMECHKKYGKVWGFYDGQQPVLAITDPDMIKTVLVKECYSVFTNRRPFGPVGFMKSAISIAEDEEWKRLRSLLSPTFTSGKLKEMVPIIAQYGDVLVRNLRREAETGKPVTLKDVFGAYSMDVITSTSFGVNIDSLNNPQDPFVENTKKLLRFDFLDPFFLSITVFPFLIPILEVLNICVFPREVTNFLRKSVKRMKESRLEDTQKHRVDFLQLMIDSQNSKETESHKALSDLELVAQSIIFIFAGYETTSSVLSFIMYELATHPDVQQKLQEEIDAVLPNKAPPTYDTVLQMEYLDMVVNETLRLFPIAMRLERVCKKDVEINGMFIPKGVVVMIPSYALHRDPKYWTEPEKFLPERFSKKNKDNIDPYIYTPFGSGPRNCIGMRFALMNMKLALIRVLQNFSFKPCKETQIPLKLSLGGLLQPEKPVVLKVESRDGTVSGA
Description: National Center for Advancing Translational Sciences [NCATS]
U.S. Environmental Protection Agency [EPA]
National Institutes of Environmental Health Sciences [NIEHS]
National Toxicology Program [NTP]
U.S. Food and Drug Administration [FDA]
Cytochrome P450 (CYP) enzymes are membrane-bound hemeproteins that play a key role in metabolism of drugs and xenobiotics. Evaluation of the effect of chemicals on CYP isozymes is useful to minimize the adverse drug reactions and toxicities in drug development process. Tox21 chemicals were tested for their effect on CYP enzyme activities by using P450-Glo (TM) screening systems (Promega Corporation, Madison, WI). These systems provide a luminescent method containing proluciferin substrates and are converted to luciferin products by CYP isozymes. The luciferin products formed are detected with a luciferin detection reagent, and the amount of light produced is proportional to CYP activity. P450-Glo (TM) CYP3A4 screening system (Catalog. No. V9910) was used to detect the compounds that interfere in CYP3A4 activity. The positive control compound used for CYP3A4 assay is ketoconazole (Sigma-Aldrich, St. Louis, MO).
Tox21 Assay Protocol Summary:
Two ul of enzyme-substrate mix was dispensed into medium binding white/solid 1536-well plates (Greiner Bio-One North America Inc., Monroe, NC) using a BioRaptr Flying Reagent Dispenser (FRD, Beckman Coulter, Brea, CA). Compounds dissolved in DMSO and positive control (ketoconazole) were transferred to the assay plates at 23 nl using a Pintool station (Wako, San Diego, CA). The assay plates were incubated at room temperature for 10 min. Then 2 ul of NADPH regeneration solution was added to each well of the assay plates using an FRD and incubated at room temperature for 1 h. The reaction was stopped by adding 4 ul of detection reagent using an FRD and after 20 min incubation at room temperature the luminescence signal was measured using a ViewLux plate reader (Perkin Elmer, Shelton, CT). Data were expressed as relative luminescence units.
% is set by controls: 0 for no effect and ±100 for the full control effect; potency is the fitted concentration of half-maximal effect.

Compound | activity change, negative = inhibition | Potency
COc1ccccc1N1CCN(CC(O)COc2cccc3ccccc23)CC1 (stereo not given) | -4.4% [at 52.9 µM] (inactive) | 
CC(=O)Nc1ccc(C)cc1C | -4.91% (inactive) | 
CN(C)CCC=C1c2ccccc2C=Cc2ccccc21 | -8.67% [at 52.9 µM] (inactive) | 
CS(=O)(=O)c1ccc(-c2cn3ccccc3n2)cc1 | 3.42% [at 52.9 µM] (inactive) | 
C=C1c2cccc(O)c2C(O)=C2C(=O)[C@]3(O)C(O)=C(C(N)=O)C(=O)[C@@H](N(C)C)[C@@H]3[C@@H](O)[C@H]12 | 4.73% [at 52.9 µM] (inactive) | 
Cc1ccc(OC(=O)c2ccccc2O)cc1 | 2.25% (inactive) | 
OCCOCC#CCOCCO | 6.1% (inactive) | 
O=C1NCCN1CCO | 9.37% (inactive) | 
CC(C)(C)C(=O)C(=O)O | 10.4% (inactive) | 
Oc1ccc(Cl)c2cccnc12 | 10.4% [at 52.9 µM] (inactive) | 
COC(=O)CCS | 14.9% (inactive) | 
CC(=O)OCC[N+](C)(C)C | 2.13% [at 52.9 µM] (inactive) | 
CC1=C(Br)C(=O)C(Br)=C/C1=C(/c1ccccc1S(=O)(=O)O)c1cc(Br)c(O)c(Br)c1C |  | 24.2 µM (active)
Cc1cccc(N(C)C(=S)Oc2ccc3c(c2)CCC3)c1 | -24.1% [at 52.9 µM] (inactive) | 
COc1ccc(OC(=O)N(CC(=O)O)Cc2ccc(OCCc3nc(-c4ccccc4)oc3C)cc2)cc1 | 21.1% [at 52.9 µM] (inactive) | 
CCCCCCCC/C=C\CCCCCCCCCCCC(=O)O | 0.482% (inactive) | 
CCOc1cccc(-n2cc(C(=O)N3CCN(c4cc(C(=O)O)c5ccccc5c4)CC3)nc2-c2ccc(C)cc2)c1 | -3.1% (inactive) | 
CC(=O)OCC(=O)NCCCOc1cccc(CN2CCCCC2)c1 | 4.92% [at 52.9 µM] (inactive) | 
N#CCCN(CCO)CCO | -1.17% (inactive) | 
CCCCCC[C@@H](O)C/C=C\CCCCCCCC(=O)O | 40.9% (inactive) | 

Compound | activity change, negative = inhibition | Potency
CC(=O)c1cc2ccccc2s1 | 37.5% [at 52.9 µM] (inactive) | 
CCOC(=O)c1ccc(I)cc1 | 22% (inactive) | 
Nc1ccc(N=Nc2ccccc2)c(N)c1 |  | 11 µM (active)
FC(F)(F)c1ccccc1Cl | -0.36% (inactive) | 
CC(CN(C)C)C(C)(O)Cc1ccc(Cl)cc1 (stereo not given) | 2.07% [at 52.9 µM] (inactive) | 
CCn1cc(C(=O)O)c(=O)c2cc(F)c(N3CCNCC3)cc21 | 1.91% [at 52.9 µM] (inactive) | 
C[C@@H](O)[C@H]1C(=O)N2C(C(=O)O)=C([C@H]3CCCO3)S[C@H]12 | 3.03% [at 52.9 µM] (inactive) | 
COC(=O)c1nc(Cl)c(Cl)nc1N | 18.1% [at 52.9 µM] (inactive) | 
O=C1CCCCCCCCCCOCCCCO1 |  | 39.9 µM (active)
C=C(C)CCCC(C)CCO (stereo not given) |  | 28.3 µM (active)
CCC1(CO)COCOC1 | 41.6% (inactive) | 
O=C1c2ccccc2C(=O)C1(O)O | 19.4% (inactive) | 
CN1C(=O)c2ccccc2C1=O | 31.8% (inactive) | 
O=c1cc(-c2ccccc2)oc2cc(O)cc(O)c12 |  | 17.8 µM (active)
O=c1[nH]c2ccc(Cl)cc2o1 | 1.39% (inactive) | 
NC(=O)c1ccncc1 | 3.64% (inactive) | 
CCC(C)COC(=O)CC(C)C (stereo not given) | 3.08% (inactive) | 
CCC(C)COC(C)=O (stereo not given) | 5.51% (inactive) | 
Cc1ccc(C(C)(C)O)cc1 | 7.47% (inactive) | 
CN1C(=O)N(c2ccccc2Br)Cc2cnc(Nc3ccc4c(c3)OCC(CO)O4)nc21 (stereo not given) | 72.7% (inactive) | 

From PubChem BioAssay (Tox21)
